Shown are actives, neighbours in structure and some others; about 0.93% of the full set was active somewhere.
AGP1 TOR yeast: yeast TOR pathway AGP1-GFP modulation. S. cerevisiae AGP1-GFP multiplex flow cytometry, 3 h; GFP as percent of DMSO wells. GFP response vs DMSO, % at 10 µM. 320,000 compounds, 0.02% hits;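 active = GFP response relative to DMSO above a set limit, near screen average plus 3 SD, cut at about 150% in these data; inconclusive = fewer than 70 cells counted for the yeast strain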;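 note: median GFP channel fluorescence of the gated AGP1 strain per well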
RPL19A-GFP yeast: modulators of TOR pathway RPL19A-GFP in S. cerevisiae | S. cerevisiae RPL19A-GFP strain, flow cytometry, 3 h; active compounds read low | percent response vs DMSO, % at 10 µM | 330,000 compounds, 0.3% hits | AID 2025;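 active = percent response vs DMSO below 50%; inconclusive = fewer than 70 events counted for the yeast strain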;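 note: median channel GFP fluorescence of the barcoded RPL19A-GFP strain; ratio of sample median GFP to plate DMSO average so 100% = DMSO; lower means less RPL19A-GFP as with rapamycin TOR inhibition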
MEP2 TOR yeast: modulators of TOR pathway MEP2-GFP in S. cerevisiae | S. cerevisiae MEP2-GFP strain, flow cytometry GFP, 3 h; 100% = DMSO control level | AID 2016 | GFP response vs DMSO, % at 10 µM | 330,000 compounds, 0.51% hits;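 active = GFP response versus DMSO above a set limit, roughly screen mean plus 3 SD, cut at about 180% in these data; inconclusive = fewer than 70 cells counted for a yeast strain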;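 note: median GFP fluorescence of the barcode-gated MEP2-GFP cells per well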
CIT2 TOR yeast: alters CIT2-GFP fluorescence in TOR pathway yeast screen; S. cerevisiae CIT2-GFP strain, flow cytometry, 3 h; 100 means same as DMSO wells; GFP response vs DMSO, % at 10 µM; 320,000 compounds, 0.065% hits; AID 2029;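 active = GFP response relative to DMSO above a set limit, near the screen mean plus 3 SD, cut at about 150% in these data; inconclusive = Fewer than 70 cells measured for a yeast strain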;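 note: ratio of well median GFP fluorescence to mean of DMSO wells on the plate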
LAP4-GFP MLPCN: yeast TOR pathway LAP4-GFP modulation; S. cerevisiae LAP4-GFP multiplex, flow cytometry GFP, 3 h; median GFP as percent of DMSO wells; GFP response vs DMSO, % at 10 µM; 320,000 compounds, 0.34% hits; AID 2023;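 active = GFP response vs DMSO above a set limit, about the screen mean plus 3 SD, cut at about 150% in these data; inconclusive = under 70 cell events counted for the yeast strain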
Numbers without * were called inactive; ? = inconclusive; . = not tested or not shown; + = active, no number; ! = repeats disagree; [ ] = another dose, or the depositor's remark.

SMILES	AGP1 TOR yeast	RPL19A-GFP yeast	MEP2 TOR yeast	CIT2 TOR yeast	LAP4-GFP MLPCN
CCOc1ccc(/C=N/NC(=O)c2nnn(-c3nonc3N)c2-c2ccc(OCC)cc2)cc1	104	106	107	117	92
Cc1nnc(SCC(=O)NNC(=O)c2ccc(F)cc2)n1Cc1ccccc1	100	103	99	116	93
COc1ccc(CN2C(=O)c3cccnc3C2=O)cc1S(=O)(=O)N1CCOc2ccccc21	?	45*[may fluoresce violet]	334*[may fluoresce violet]	?	110
CCC(C)Nc1nc(N)c([N+](=O)[O-])c(Nc2cc(OC)ccc2OC)n1 (stereo not drawn)	.	77	265*[may fluoresce violet]	.	.
COC(=O)c1ccc(/C=N/NC(=O)CC(=O)NC2CCCCC2)cc1	95	95	94	91	103
O=C(O)c1ccc(CN2C(=O)c3ccc(Oc4ccc([N+](=O)[O-])cc4)cc3C2=O)cc1	98	99	101	93	98
O=C(Cc1cccs1)N1CCCC(c2nc3c(nnn3Cc3ccccc3Cl)c(=O)[nH]2)C1 (stereo not drawn)	?	50*[may fluoresce violet]	294*[may fluoresce violet]	?	95
Cc1cccc(Nc2nc(N)c([N+](=O)[O-])c(NCc3ccco3)n2)c1	89	99	100	98	101
O=C1c2cccc3c([N+](=O)[O-])ccc(c23)C(=O)N1c1ccc(Cl)cn1	54	118	349*[may fluoresce violet]	?	249*[may fluoresce violet]
COc1ccc(C(=O)CSc2nnc(CN3CCCC3)n2-c2ccc(F)cc2)c(OC)c1	98	108	102	103	89
COc1ccc(N2CCN(C(=O)C3CCN(S(=O)(=O)c4ccccc4)CC3)CC2)cc1	249*[may fluoresce green]	270	+[may fluoresce green]	896*[may fluoresce green]	+[may fluoresce green]
O=c1oc(-c2ccccc2)nc2sc3c(c12)CCCC3	?	18*[may fluoresce violet]	?	?	?
CC(=O)c1ccc(C(=O)N(CCN(C)C)c2nc3c(Cl)cccc3s2)cc1	?	47*[may fluoresce violet]	198*[may fluoresce violet]	?	68
CCSc1nnc(NC(=O)c2ccc3ccccc3n2)s1	.	54	208*[may fluoresce violet]	?	128
Cc1ccc(N2C(=O)c3cccc4c([N+](=O)[O-])ccc(c34)C2=O)c2cccnc12	89	100	104	92	116
Cc1nonc1C(=O)N/N=C/c1ccc([N+](=O)[O-])o1	72	95	109	91	152*
Cc1cc2c(cc1C)CSC(c1c(O)ccc3ccccc13)SC2	?	62	232*[may fluoresce violet]	?	71
N#CC1=C(N)NC(SCc2ccc(Br)cc2)=C(C#N)C12CCCCC2	?	18*[may fluoresce violet]	256*[may fluoresce violet]	?	79
O=C(O)COCC(=O)Nc1ccc(-n2nc(C(F)(F)F)cc2-c2cccs2)cc1	123	97	100	107	117
O=C(Nc1cccc(F)c1)N1CCCCCC1	109	116	101	108	101
CC(=O)c1cccc(NC(=O)Nc2ccccc2)c1	80	57	582*[may fluoresce violet]	?	79
CCOC(=O)[C@@H]1[C@H]2COc3cc(OC)ccc3[C@H]2N2C(=O)N(c3cccc(F)c3)C(=O)[C@@]12C	100	100	101	99	103
O=C(CSCc1ccc(Cl)cc1)Nc1ccc(S(=O)(=O)N2CCOCC2)cc1	91	98	105	90	87
CC(=O)Nc1ccc(C2CC(c3ccc(Cl)cc3)=NN2c2ccccc2)cc1 (stereo not drawn)	12	83	181*[may fluoresce violet]	?	95
CCC(C)(C)n1nnnc1C(c1ccc(O)c(OC)c1)N1CCc2ccccc2C1 (stereo not drawn)	120	90	103	152*	106
SMILES	AGP1 TOR yeast	RPL19A-GFP yeast	MEP2 TOR yeast	CIT2 TOR yeast	LAP4-GFP MLPCN
O=C(CN(C1CCCCC1)S(=O)(=O)c1ccccc1)N1CCCC1	97	104	107	94	97
Cc1cc(C)n(C(=O)/C=C/c2cccs2)n1	?	54	211*[may fluoresce violet]	?	86
Cc1ccc(S(=O)(=O)NCC(=O)N(CC(=O)NCc2ccco2)Cc2ccc(F)cc2)cc1	25	67	279*[may fluoresce violet]	?	85
Cc1ccc(C(=O)Nc2ccc(NC(=O)c3ccco3)c(C)c2)cc1	95	101	102	90	112
COCCCNC(=S)Nc1cccc(SC)c1	?	41*[may fluoresce violet]	243*[may fluoresce violet]	?	62
CCNC(=S)Nc1ccc(OCc2nc3ccccc3s2)cc1	92	101	106	99	99
Cn1nc(C(F)(F)F)c(C(=O)Nc2ccc(Cl)cc2)c1Cl	18	23*[may fluoresce violet]	353*[may fluoresce violet]	?	72
COc1ccc(-c2cn(Cc3ccc4ccccc4c3)nn2)cc1	78	86	79	90	128
CC(=O)Nc1cccc(OCC(=O)Nc2sccc2C(N)=O)c1	85	92	88	82	93
NS(=O)(=O)c1ccc(N/N=C/c2cn(-c3ccccc3)nc2-c2cccs2)c([N+](=O)[O-])c1	?	19*[may fluoresce violet]	221*[may fluoresce violet]	?	61
COc1cccc(/C=c2\sc3nc(-c4cccs4)nn3c2=O)c1OC	117	114	105	113	113
CCn1c(CCC(=O)Nc2nc3c(s2)CCCC3)nc2cc(S(=O)(=O)N(C)C)ccc21	?	37*[may fluoresce violet]	250*[may fluoresce violet]	?	75
COc1ccc(C2=NN(c3ccc(C=O)cc3)C(c3ccccc3)C2)cc1 (stereo not drawn)	10	89	132	59	93
C/C(=N\NC(=O)c1cc(Br)ccc1O)c1ccccn1	96	108	118	89	120
O=C(O)c1cc(-c2c[nH]c3ccccc23)nc2cc3ccccc3cc12	?	23*[may fluoresce violet]	636*[may fluoresce violet]	?	69
O=C(Nc1ccccc1)c1cc2ccccc2o1	84	90	92	81	101
O=C(CN1C(=O)NC2(CCCC2)C1=O)Nc1nc(-c2ccccc2)cs1	110	102	102	105	109
Cc1sc(NC(=O)c2ccco2)c(C(c2cccnc2)N2CCCC2)c1C (stereo not drawn)	99	97	106	96	102
O=C(Nn1c(Cc2ccccc2)nc2ccccc2c1=O)c1c(O)c2cccc3c2n(c1=O)CCC3	103	95	91	93	103
Cc1cc(C)n(CC(=O)NNC(=O)c2ccc(S(C)(=O)=O)cc2)n1	99	98	98	107	94
CS(=O)(=O)N(CC(=O)N1CCC(C(N)=O)CC1)c1ccc(Oc2ccccc2)cc1	?	45*[may fluoresce violet]	255*[may fluoresce violet]	?	98
Cc1ccc(NN2C(=O)C=CC2=O)cc1	105	104	102	99	96
Cc1ccc(-c2cc(C(=O)NCC3CCCO3)c3ccccc3n2)cc1C (stereo not drawn)	16	43*[may fluoresce violet]	259*[may fluoresce violet]	?	87
COC(=O)C(C(=O)Nc1ncccn1)C1CCCCCC1 (stereo not drawn)	?	?	317*[may fluoresce violet]	?	107
O=C1C(Br)=Cc2cccc3cccc1c23	?	35*[may fluoresce violet]	389*[may fluoresce violet]	?	87

Bioassay records deposited in PubChem by NMMLSC.
